Screening data: PubChem BioAssay, National Center for Advancing Translational Sciences (NCATS)
Shown are actives, neighbours in structure and some others; about 6.6% of the full set was active somewhere.
HT1080NT lethal: kills 2HG-producing HT-1080-NT fibrosarcoma cells. AID 686970. Potency, µM (series often up to 46.1 µM), without a hit: top-dose activity, negative = less viability, most hits filed as cytotoxic. 1.6% of 360,000 active. HT-1080-NT fibrosarcoma viability, CellTiter-Glo ATP luminescence, 48 h;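 note: NT is the 2HG producing partner of a matched IDH1 knockdown line; 0% = DMSO-treated cells and -100% = media-only wells without cells; nearly all actives have a fitted effect of over 55% in size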
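Viability of the 2HG-overproducing fibrosarcoma line after 48 hours of compound exposure at 37 degrees C was determined by luminescence with CellTiter-Glo, and concentration-effect curves were then fitted and categorized.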
HepG2 tox: counter-screen for TGF-b inhibitors: cytotoxicity in HepG2 cells; HepG2 CAGA-GFP viability, ATP luminescence, 18 h; Potency, µM (doses to about 46.1 µM), without a hit: top-dose activity change, negative = cytotoxicity, hits mostly cytotoxic; 0.76% of 410,000 active; AID 588856
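CellTiter-Glo luminescence gave cytotoxicity after 18 hours at 37 degrees C. The cells were HepG2 CAGA-GFP in 1% FBS DMEM, stimulated with 500 pg/mL TGF-beta after compound addition. %Activity was normalised to no-cell wells (complete cell-killing) and DMSO (no toxicity), and curves were fitted and classified.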
KB-V1 MDR tox: kills drug-selected multidrug resistant KB-V1 cells; KB-V1 MDR cells viability, CellTiter-Glo, 72 h; Potency, µM (titrated, usually from 46.1 µM), hits mostly cytotoxic; 3.4% of 400,000 active; AID 1347076; note: % is set by controls: 0 for no effect and ±100 for the full control effect; nearly all actives have a fitted effect of over 60% in size
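qHTS viability screen in drug-selected KB-V1 MDR cells: 72 h compound treatment at 37 degrees C, ATP luminescence end point.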
HT1080 IDH1KD tx: toxicity to HT-1080 IDH1 knockdown cells (counter line) | HT-1080 IDH1 knockdown viability, ATP luminescence, 48 h | Potency, µM (titrated, usually from 46.1 µM), inactives show at the highest dose activity, negative = toxicity, usual class: cytotoxic | 2% of 360,000 active;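 note: 0% = DMSO wells and -100% = cell-free medium wells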
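Luminescent ATP read-out (CellTiter-Glo, 10 min at room temperature) after 48 h compound exposure at 37 °C gave viability of IDH1-knockdown HT-1080 cells. Activity was normalised to DMSO and cell-free wells, then fitted as concentration-response curves.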
TGFb inhibitor: blocks TGF-b signaling; HepG2 CAGA-GFP TGF-b/SMAD3 reporter, GFP fluorescence, 18 h; TGF-beta stimulated, 500 pg/mL final; Potency, µM (top dose mostly 46.1 µM), inactives show at the highest dose activity, negative = inhibition, actives largely listed as inhibitors; 1.2% of 410,000 active; AID 588855; note: % is set by controls: 0 for no effect and ±100 for the full control effect; nearly all actives have a fitted effect of over 65% in size
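Using HEPG2 CAGA-GFP reporter cells at 1000 cells/well, we pinned test compounds, stimulated with recombinant TGF-beta (500 pg/mL final) and measured total well GFP after 18 h.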
KB-3-1 cytotox: KB-3-1 parental cell cytotoxicity; 1.4% of 400,000 active; Potency, µM (series often up to 46.1 µM), actives largely listed as cytotoxic; KB-3-1 viability, CellTiter-Glo ATP luminescence, 72 h; note: % is set by controls: 0 for no effect and ±100 for the full control effect; nearly all actives have a fitted effect of over 60% in size
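72 h, 37 °C compound treatment of KB-3-1 parental cells; CellTiter-Glo added, 10 min, luminescence read. Data corrected against DMSO-only plates and normalized before curve fitting.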
* hit, by the source's call. Calls come from the whole dose curve; as a rule, active = well fitted curve in the direction sought with a large enough effect; inconclusive = small, poorly fitted or top-dose-only effect, or another doubt; inactive = no such curve, though single readings can be large; an effect the other way counts as inactive or inconclusive. Potency is the fitted concentration of half-maximal effect.

For Cc1nn(C)c2c1c(C(F)(F)F)cc(=O)n2CC(=O)NCc1ccc(OC(C)C)cc1 the results were HepG2 tox -9.1%, KB-V1 MDR tox inactive, TGFb inhibitor 5.1% and KB-3-1 cytotox inactive.
For Cc1cc(N/N=C/c2cccc(Cl)c2)nc(NCc2ccccc2)n1 the results were HT1080NT lethal inconclusive, HepG2 tox 10µM*, KB-V1 MDR tox inconclusive, HT1080 IDH1KD tx inconclusive, TGFb inhibitor 20µM* and KB-3-1 cytotox inconclusive.
For O=C(Nc1ccc(Cl)c(S(=O)(=O)N2CCOCC2)c1)c1ccncc1 the results were HT1080NT lethal -20.7%, HepG2 tox -9.7%, KB-V1 MDR tox inactive, HT1080 IDH1KD tx -2.8%, TGFb inhibitor 4.9% and KB-3-1 cytotox inactive.
For CC1CN(c2nc3c(c(=O)[nH]c(=O)n3C)n2Cc2ccccc2F)CC(C)O1 (centres undefined) the results were HT1080NT lethal 4.8%, HepG2 tox 1.9%, KB-V1 MDR tox 18.4µM*, HT1080 IDH1KD tx -0.5%, TGFb inhibitor -2.5% and KB-3-1 cytotox inactive.
`CCOC(=O)N1CCN(CCC(=O)Nc2cccc(F)c2)CC1` gave HepG2 tox -23.0%, KB-V1 MDR tox inactive, TGFb inhibitor 0.0% and KB-3-1 cytotox inactive.
COc1ccc(NC(=O)c2nc(SCc3ccc(F)cc3)ncc2Cl)cc1 was read as HepG2 tox -5.1% and TGFb inhibitor -3.8%.
For COc1ccc(N2CCN(C(=O)CSc3nnc4n3C(C)(C)Cc3ccccc3-4)CC2)cc1 the results were HT1080NT lethal 5.7%, HepG2 tox -12.6%, KB-V1 MDR tox 5.17µM*, HT1080 IDH1KD tx 1.6%, TGFb inhibitor -26.8% and KB-3-1 cytotox inconclusive.
Screening c1ccc(Cc2nnc3sc(-c4ccncc4)nn23)cc1 returned HT1080NT lethal 2.6%, HepG2 tox 1.2%, KB-V1 MDR tox inactive, HT1080 IDH1KD tx -14.7%, TGFb inhibitor 8.6% and KB-3-1 cytotox inactive.
`Cc1ccc(NC(=O)c2ccc(F)c(S(=O)(=O)N3CCOCC3)c2)cc1F` gave HT1080NT lethal inconclusive, HepG2 tox -19.1%, KB-V1 MDR tox 3.66µM*, HT1080 IDH1KD tx inconclusive, TGFb inhibitor inconclusive and KB-3-1 cytotox inactive.
For COc1cc(C2c3c(-c4ccccc4O)n[nH]c3C(=O)N2Cc2ccncc2)ccc1O (centres undefined) the results were HepG2 tox 3.4%, KB-V1 MDR tox inactive, TGFb inhibitor -1.9% and KB-3-1 cytotox inactive.
O=C1c2ccccc2C(=O)c2c1ccc(C(=O)N1CCCCC1)c2NCCO was read as HT1080NT lethal 5.0%, HepG2 tox 9.4%, KB-V1 MDR tox inconclusive, HT1080 IDH1KD tx 17.1%, TGFb inhibitor inconclusive and KB-3-1 cytotox inactive.
CCn1c(SCC(=O)c2[nH]c(C)c(C(C)=O)c2C)nnc1-c1ccccc1 was read as HT1080NT lethal -0.7%, HepG2 tox 3.2%, KB-V1 MDR tox inconclusive, HT1080 IDH1KD tx 16.4µM*, TGFb inhibitor inconclusive and KB-3-1 cytotox inactive.
Screening CC(C)C(N)c1csc(NC(=O)Nc2ccccc2C(C)(C)C)n1 (centres undefined) returned HT1080NT lethal inconclusive, HepG2 tox -64.5%, KB-V1 MDR tox inactive, HT1080 IDH1KD tx inconclusive, TGFb inhibitor inconclusive and KB-3-1 cytotox inactive.
`COc1cc(C(=O)NN=Cc2ccc(N(C)C)cc2)cc(OC)c1OC` gave HT1080NT lethal 3.66µM*, HepG2 tox -3.4%, KB-V1 MDR tox 3.66µM*, HT1080 IDH1KD tx 2.91µM*, TGFb inhibitor -25.1% and KB-3-1 cytotox 1.46µM*.
`Cc1ccc(NC(=O)N2CCCC(c3nc(-c4ccc(F)cc4)no3)C2)cc1` (centres undefined) gave HT1080NT lethal 1.2%, HepG2 tox -14.5%, KB-V1 MDR tox inactive, HT1080 IDH1KD tx 3.5%, TGFb inhibitor inconclusive and KB-3-1 cytotox inactive.
For Cc1cccc2c(=O)cc(C)n(CC(=O)N3CCCCC3)c12 the results were HT1080NT lethal -6.2%, HepG2 tox 8.0%, KB-V1 MDR tox 16.4µM*, HT1080 IDH1KD tx 2.4%, TGFb inhibitor -4.5% and KB-3-1 cytotox inactive.
`CCOC1=C2[C@@H](CN(S(=O)(=O)c3ccc(C)cc3)[C@H]2c2cccc3ccccc23)[C@H]2C(=O)N(C3CCCCC3)C(=O)[C@H]2C1` gave HT1080NT lethal 8.1%, HepG2 tox -13.7%, KB-V1 MDR tox inactive, HT1080 IDH1KD tx 20.2%, TGFb inhibitor -17.7% and KB-3-1 cytotox inactive.
Screening CC(=O)Nc1ccc(C(=O)Nc2cccc(S(=O)(=O)N(C)c3ccccc3)c2)cc1 returned HT1080NT lethal -4.1%, HepG2 tox -20.5%, KB-V1 MDR tox inactive, HT1080 IDH1KD tx -12.8%, TGFb inhibitor -14.4% and KB-3-1 cytotox inactive.
Screening COc1ccc(CNc2ncnc3sccc23)cc1 returned HT1080NT lethal inconclusive, HepG2 tox -7.6%, KB-V1 MDR tox inconclusive, HT1080 IDH1KD tx 23.1µM*, TGFb inhibitor 0.0% and KB-3-1 cytotox inconclusive.
CC(=O)Nc1ccc(C(=O)CSc2nnc(-c3ccccc3)n2-c2ccccc2)cc1 was read as HepG2 tox 1.7%, KB-V1 MDR tox inactive, TGFb inhibitor 1.8% and KB-3-1 cytotox inactive.
Cc1cccc(OCc2n(CC(=O)OC3CC(C)CCC3C(C)C)c3ccccc3[n+]2C)c1 (centres undefined) was read as HT1080NT lethal 18.4µM*, HepG2 tox 20µM*, KB-V1 MDR tox inconclusive, HT1080 IDH1KD tx 8.2µM*, TGFb inhibitor 15.8µM* and KB-3-1 cytotox inconclusive.
CCCN(C(=O)Cn1nc(Cc2cccnc2)c2ccccc2c1=O)c1ccc(C(C)C)cc1 was read as HepG2 tox 12.6µM* and TGFb inhibitor 20µM*.
Screening COc1cc(Br)c(CNc2cc(C)ccc2C)cc1OC returned HT1080NT lethal -13.8%, HepG2 tox -27.0%, KB-V1 MDR tox inconclusive, HT1080 IDH1KD tx -21.6%, TGFb inhibitor inconclusive and KB-3-1 cytotox inconclusive.
`COc1ccc(C(=O)N/N=C\c2ccc(OC)c(COc3ccccc3Br)c2)c(OC)c1` gave HT1080NT lethal 1.3%, HepG2 tox 3.7%, KB-V1 MDR tox 16.4µM*, HT1080 IDH1KD tx inconclusive, TGFb inhibitor 1.9% and KB-3-1 cytotox inconclusive.
Cc1onc(-c2ccccc2Cl)c1C(=O)Oc1cccc2cccnc12 was read as HT1080NT lethal -3.4%, HepG2 tox -29.0%, KB-V1 MDR tox inconclusive, HT1080 IDH1KD tx 23.1µM*, TGFb inhibitor inconclusive and KB-3-1 cytotox inactive.
Screening CC1(C)CC(=O)C2=C(C1)OC(N)=C(C#N)C2c1cn(-c2ccccc2)nc1-c1ccccc1 (centres undefined) returned HT1080NT lethal 14.6µM*, HepG2 tox -35.5%, KB-V1 MDR tox inactive, HT1080 IDH1KD tx inconclusive, TGFb inhibitor inconclusive and KB-3-1 cytotox inactive.
`CCc1ccccc1NC(=O)CN(Cc1ccccc1)S(=O)(=O)c1ccc2nc(C)sc2c1` gave HepG2 tox -0.7%, KB-V1 MDR tox inactive, TGFb inhibitor -3.4% and KB-3-1 cytotox inactive.
For COc1cc2c(NC3CCN(C)CC3)nc(N3CCCN(C)CC3)nc2cc1OCc1ccccc1 the results were HT1080NT lethal 10µM* and HT1080 IDH1KD tx 6.31µM*.
